Data on 38 compounds can be found in PubChem BioAssay (NCI).

The panel holds about 83,000 compounds, 20% with a hit somewhere; the sample as a whole holds those more often.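 Interpretation: 100, growth as untreated; towards 0, rising growth inhibition; 0, no net growth; 0 to -100, cell death. Compounds scoring below 10 were considered active.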 Active and inactive are the calls of the source.

This test deals with HCT-116 colon. The test is described as follows: NCI-60 one-dose screen, 48 h (100 = growth as untreated, 0 = no growth, -100 = all killed). As to conditions: 10 µM unless noted.
With `Cc1nn(-c2ccccc2)c(Cl)c1/C=C(/NC(=O)c1ccccc1)c1nc2ccccc2[nH]1`, the growth was 86.6% (inactive).

On to `Cc1ccc(-c2c(-c3ccccc3)c(=O)oc3ccc(C)cc23)cc1`, for which the growth was 72.8% (inactive).

Turning to `CC1(c2ccccc2)NC(=O)N(NC(=O)CSc2nc(-c3cccs3)nc3ccccc23)C1=O` (stereo not drawn), the growth is 93.6% (inactive).

Regarding `C(=N\Nc1ncc(-c2cc3cc4c(cc3o2)OCO4)s1)/c1ccco1`, the growth is -13.6% (active).

For the compound `O=C1/C(=C\c2cccnc2)SC(=S)N1CCc1ccc(O)cc1`, the growth is 15% (inactive).

Turning to `CC1(C)CC[C@]2(C(=O)N3CCOCC3)CC[C@]3(C)C(=CC[C@@H]4[C@@]5(C)CC[C@H](OC(=O)c6cccnc6)C(C)(C)[C@@H]5CC[C@]43C)[C@@H]2C1`, the growth was 31.8% (inactive).

Take `COC(=O)[C@]12CC[C@@H](C)[C@H](C)[C@@H]1C1=CC[C@@H]3[C@@]4(C)C(C=O)=C[C@@](C)(COC(=O)c5ccco5)[C@@H]4C(=O)C[C@@]3(C)[C@]1(C)CC2`: the growth is 12.6% (inactive).

For `O=C(COc1ccc(/C=C2\Oc3ccccc3C2=O)cc1)Nc1nc2c(s1)CCCC2`, the growth is 75.5% (inactive).

`Cn1cc(-c2csc(-c3ccccc3)n2)c2cccnc21`: the growth is -76.9% [100 µM] (active).

As for `CCOP(=O)(OCC)C1CP(=O)(c2ccccc2)CC(C)=C1Cl` (stereo not drawn), the growth was 91.5% (inactive).

In the case of `S=C(Cc1ccc2c(c1)CCCC2)N1CCOCC1`, the growth is 87.6% (inactive).

For `CN1C(=O)N(C)C2C1NN=c1s/c(=C\c3ccccc3)c(=O)n12` (stereo not drawn), the growth was 22.5% (inactive).

In the case of `Cc1ccc(C(=O)CSc2nc(-c3ccc(Br)cc3)c(C#N)c(=O)[nH]2)cc1`, the growth was 95.9% (inactive).

With `O=C1N=c2cc3c(cc2=C/C1=C/c1sc(=S)n(CCc2ccc(O)cc2)c1O)OCCO3`, the growth is 7.52% (active).

Regarding `COc1ccc(CN2C(=O)C(Cl)=C(Nc3cccc(C(F)(F)F)c3)C2=O)cc1`, the growth was 28.9% (inactive).

`O=C1C=C[C@]2(C[C@@H](c3cccc(C(F)(F)F)c3)O[C@@H](c3cccc(C(F)(F)F)c3)O2)O1`: the growth was -70.6% (active).

Consider `Clc1cc(Cl)cc(Nc2ccc3cc(OCCCN4CCOCC4)ccc3n2)c1`, for which the growth is 19.8% (inactive).

Consider `CC(=O)OC1CCC2(C)C(=CC3C4CCC(=O)C4(C)CCC32)C1` (stereo not drawn), for which the growth was 100% (inactive).

As for `COc1cc(C2NC(=O)c3ccccc3N2)ccc1OCCCCCOc1c(OC)cc(C2=NOC(c3cc(OC)c(OC)c(OC)c3)C2)cc1OC` (stereo not drawn), the growth was 60% (inactive).

Take `O=C(N/N=C/c1ccncc1)c1ccc(C(F)(F)F)nc1Nc1cccc(C(F)(F)F)c1`: the growth is 11.1% (inactive).

With `C[C@@]1(CCC#N)[C@H]2CC[C@@H]3[C@H]4[C@H](C(=O)/C=C/c5cccnc5)CC[C@]4(C#N)CC[C@@]3(C)[C@]2(C)CC[C@H]1C(=O)/C=C/c1cccnc1`, the growth is 20% (inactive).

In the case of `Cc1ccc(NCCN(C)C)c2c(=O)c3ccccc3sc12`, the growth was 10.2% (inactive).

In the case of `COc1ccccc1NC(=O)N/C(N)=N/c1nc2ccccc2s1`, the growth is 13.4% (inactive).

In the case of `COC(=O)CCC1=C(C)C2=NC1=CC1=NC(=CC3=NC(=Cc4[nH]c(/c(=C(/C)O)c4C)=C2)C(C(C)=O)=C3C)C(C)=C1CCC(=O)OC`, the growth is 102% (inactive).

With `Oc1ccc(CN2CCC(N3CCOCC3)CC2)c2cccnc12`, the growth is 9.68% (active).

`C#Cc1cccc(NC(=O)c2ccc(NC(=O)CCl)cc2)c1`: the growth was -30.3% [8.25 µM] (active).

Consider `Cc1c(C(=O)NC(Cc2ccccc2)C(O)C(=O)NCc2ccc(F)cc2)[nH]c2ccccc2c1=O` (stereo not drawn), for which the growth is 104% (inactive).

As for `Cc1ccc2nc(NC(=O)CSc3nc(Nc4ccc([N+](=O)[O-])cc4)c(C#N)c(-c4ccccc4)n3)sc2c1`, the growth is 89.5% (inactive).

As for `CCN1C(=O)N(CC)C2Nn3c(s/c(=C4\C(=O)N(C)c5ccccc54)c3=O)=NC21` (stereo not drawn), the growth is 11.1% (inactive).

As to `C=CCSc1nc2ccccc2cc1/C=N/O`, the growth was 78.8% (inactive).

As for `C=C(C)[C@@H]1CC[C@]2(C)[C@H](CC=C3[C@@H]4CC(C)(C)CC[C@]4(C(N)=O)CC[C@]32C)[C@@]1(C)CCC#N`, the growth is 9.92% (active).

As for `CCOC(=O)C/C(C)=N\NC(=O)c1ccncc1`, the growth is 89.3% (inactive).

Turning to `O=C(/C=C/c1ccc(Cl)nc1)c1ccc(Cl)cc1Cl`, the growth is 36.7% (inactive).

On to `COC(=O)[C@]12CC[C@@H](C)[C@H](C)[C@@H]1C1=CC[C@@H]3[C@@]4(C)C(C=O)=C[C@@](C)(COC(=O)c5ccco5)C4=CC[C@@]3(C)[C@]1(C)CC2`, for which the growth is -71.3% (active).

As for `CC(C)(C)C(CCc1ccc(Cl)cc1)N1CCN(C2CCCCC2)CC1` (stereo not drawn), the growth is 17.5% (inactive).

Turning to `O=C(Nc1ccc(-n2cc(-c3ccncc3)c(-c3ccc(Cl)c(O)c3)n2)cc1)N1CCOCC1`, the growth is 94.8% (inactive).

`COc1nc(N(C)O)nc(N(C)O)n1`: the growth was 7.23% (active).

As to `O=c1[nH]ccc2nc(N3CCC(O)CC3)nc(Nc3ccc(N4CCOCC4)cc3)c12`, the growth was 22.8% (inactive).
